The results in this text go back to ChEMBL document CHEMBL3988442, “University of Dundee, Small-Polar-MMV Screening Library” (2021).

For the experiment, the target named is AMP-activated protein kinase, AMPK (Homo sapiens) (UniProt P54646+O43741+P54619+Q9UGJ0+Q9Y478+Q13131+Q9UGI9). As to the kind of experiment: AMP-dependent Kinase enzyme assay. An in vitro enzyme assay that detects ADP turnover that is directly proportional to AMPK activity. This uses naive AMPK that is activated during the assay with MK-8722. Particulars: 30 µM. The experiment is classed as functional. Set-up: scale not given: direction of the effect not stated beside the values.
Consider `O=C1NC(C(=O)NCc2cccnc2Oc2ccc(F)c(F)c2)CO1` (stereo not given), for which the Percent Effect is 0.367%.

Regarding `CCCn1cc(-c2cc(C(=O)N(C)C)c3ccc(OC)cc3n2)cn1`, the Percent Effect is 8.93%.

In the case of `COc1c(C)cnc(CN2CCCC(c3noc(C4CC4)n3)C2)c1C` (stereo not given), the Percent Effect is -0.157%.

With `O=C(NCc1ccon1)Nc1cc(F)ccc1N1CCCCC1`, the Percent Effect turned out to be 5.82%.

Turning to `COCC(=O)N1CCN(C(C)c2ncc(-c3ccccc3)o2)CC1` (stereo not given), the Percent Effect came out at 2.58%.

Take `Cc1cc(C)n(CC(C)NC(=O)C2(c3ccccc3F)CC2)n1` (stereo not given): the Percent Effect is -3.82%.

For `CC(c1nc(-c2cccnc2)no1)N(C)CCCOc1ccccc1` (stereo not given), the Percent Effect was -4.41%.

For `COC(CNC(=O)CNC(=O)c1ccccc1)c1cccc(Cl)c1` (stereo not given), the Percent Effect worked out at 4.84%.

For the compound `COc1ccc2c(c1)CCCN(C(=O)NCC1CCCO1)C2` (stereo not given), the Percent Effect is 5.17%.

Regarding `COCCN(Cc1sccc1C)C(=O)COc1cccnc1`, the Percent Effect is -3.19%.

Regarding `Cc1nc(C(NS(=O)(=O)N(C)C)c2ccccc2F)no1` (stereo not given), the Percent Effect is -2.57%.

On to `CN(CC(=O)NCC(=O)Nc1ccc(F)cc1)Cc1cccs1`, for which the Percent Effect was -1.85%.

`CC(NCc1cccc(NC(=O)C2CCCCC2)c1)c1cnn(C)c1` (stereo not given): the Percent Effect came out at 4.61%.

In the case of `CN1CCC(Nc2cc(Cl)ccc2OCC(F)(F)F)C1=O` (stereo not given), the Percent Effect is -5.49%.

With `CCc1nc(C)c(CN2CCOC(Cc3ccccc3Cl)C2)[nH]1` (stereo not given), the Percent Effect is -2.77%.

For the compound `CN1CCN(CCOc2ccc(NC(=O)c3ccoc3)cc2)CC1`, the Percent Effect was -4.02%.

Turning to `CCOc1ccc(Oc2cc(CN)ccn2)cc1`, the Percent Effect was -43.1%.

For `CS(=O)(=O)c1ccccc1NC(=O)N[C@@H]1c2ccccc2C[C@@H]1O`, the Percent Effect came to 6.87%.

Take `Cc1cc(C)nc(NC2CC(=O)N(C)C2)n1` (stereo not given): the Percent Effect is -3.57%.

In the case of `CNC(=O)NC(=O)CN1CCc2c(Br)ccc(F)c2C1`, the Percent Effect came to 5.32%.

Regarding `Cc1ccc(C2CSCCN2CCS(C)(=O)=O)cc1` (stereo not given), the Percent Effect was -3.45%.

As for `CN(Cc1n[nH]c2c1CCCCC2)C(=O)c1cc(-c2cccn2C)n[nH]1`, the Percent Effect worked out at 12.8%.

With `CCCS(=O)(=O)N1CCC(c2ccc(OC)cc2)CC1`, the Percent Effect worked out at 2.67%.

`Cc1nc2n(n1)CC(NCc1ccc(Cl)c3cccnc13)CC2` (stereo not given): the Percent Effect is 9%.

Regarding `O=C(Nc1ccccc1OCCc1ccccn1)N1CCOCC(O)C1` (stereo not given), the Percent Effect came out at 2.87%.

As for `O=C(Cc1c(F)cccc1Cl)NC1CCCCNC1=O` (stereo not given), the Percent Effect worked out at 7.73%.

`COC(=O)Cn1c(C)cc(=O)c2cc(F)ccc21`: the Percent Effect was found to be 1.38%.

In the case of `CC(C)(C)c1ccc(C(=O)NCCCNC(=O)c2cnccn2)cc1`, the Percent Effect came out at 8.31%.

Consider `Cc1ccnc2c1NC(=O)CN2C(=O)CCC(F)(F)F`, for which the Percent Effect was 1.79%.

As to `CC(C)n1ccnc1C1CCN(c2nccc(C(F)(F)F)n2)CC1`, the Percent Effect came out at 15.9%.

For the compound `Cc1ccccc1Cc1nc(CSc2nnc(N)n2C2CC2)no1`, the Percent Effect worked out at 7.43%.

`CC(C)C(C(=O)O)c1cccc(Cl)c1` (stereo not given): the Percent Effect is -3.52%.

Regarding `Cc1csc(C(=O)N2CCC(S(C)(=O)=O)C2)c1` (stereo not given), the Percent Effect is -5.3%.

With `CC(C)c1ccc(S(=O)(=O)NC2CCN(CC(F)(F)F)C2)cc1` (stereo not given), the Percent Effect was found to be 8.13%.

Regarding `CC(C)Oc1cccc(CN(C)C(=O)Nc2cccn(C)c2=O)c1`, the Percent Effect is -63%.

`COc1ccc(NC(=O)c2cnc(C3CCN(C)CC3)nc2C)cc1`: the Percent Effect was determined as 3.65%.

With `CC(C)[C@@H]1CN(c2ccc(F)cn2)C[C@H]1NS(C)(=O)=O`, the Percent Effect is -3.59%.

`Cc1ccc(C(=O)NCCC2CN(C3CCCC3)CCO2)c(C)c1` (stereo not given): the Percent Effect turned out to be 4.11%.

In the case of `Cc1nccn1CCCN1CCC(c2nccn2CC2CCC2)CC1`, the Percent Effect was -9.78%.

As for `N#CCCN(Cc1ccccn1)C(=O)c1cccc(CN2CCCC2)c1`, the Percent Effect stood at 0.67%.
